{"source": "PubChem BioAssay (Tox21)", "note": "Records with an inconclusive call do not appear. Entries that show only a call come without a potency. Calls of active or inactive are those of the source. Calls follow the shape of the full dose curve.", "data": [{"assay": "p53 small molecule agonists, cell-based qHTS assay with rat liver microsomes: qHTS cell viability counter screen (AID 1963580); also: nearly all actives have a fitted effect of over 45% in size", "details": "p53RE-bla HCT-116 + rat microsomes, ATP viability, 16 h; series mostly up to 66 µM", "summary_of_the_method": "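In HCT-116 cells carrying a p53 response element-bla reporter, compounds were metabolically activated in situ by rat liver microsomes with NADPH over 16 h. Cell ATP content then served as the cytotoxicity measure.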", "values": [{"smiles": "O=c1[nH]c(=O)n([C@H]2C[C@H](O)[C@@H](CO)O2)cc1I", "Potency": "inactive"}, {"smiles": "CC[N+](CC)(CC)CCOc1cccc(OCC[N+](CC)(CC)CC)c1OCC[N+](CC)(CC)CC", "Potency": "inactive"}, {"smiles": "C[N+]1(C)[C@@H]2CC(OC(=O)[C@H](CO)c3ccccc3)C[C@H]1[C@@H]1O[C@@H]12", "note": "(some centres undefined)", "Potency": "inactive"}, {"smiles": "C[C@@H]1C[C@H]2[C@@H]3CCC4=CC(=O)C=C[C@]4(C)[C@@]3(F)[C@@H](O)C[C@]2(C)[C@H]1C(=O)CO", "Potency": "inactive"}, {"smiles": "C[C@H]1C[C@H]2[C@@H]3CCC4=CC(=O)C=C[C@]4(C)[C@@]3(F)[C@@H](O)C[C@]2(C)[C@@]1(O)C(=O)COP(=O)(O)O", "Potency": "inactive"}, {"smiles": "CCOC(=O)OC(C)OC1=C(C(=O)Nc2ccccn2)N(C)S(=O)(=O)c2ccccc21", "note": "(centres undefined)", "Potency": "inactive"}, {"smiles": "C[N+](C)(C)CC(O)CC(=O)[O-]", "note": "(centres undefined)", "Potency": "inactive"}, {"smiles": "Cc1cccc(C)c1OCC(C)N", "note": "(centres undefined)", "Potency": "inactive"}, {"smiles": "CC1=NS(=O)(=O)c2cc(Cl)ccc2N1", "Potency": "inactive"}, {"smiles": "CC(C)NCC(O)c1ccc(NS(C)(=O)=O)cc1", "note": "(centres undefined)", "Potency": "inactive"}, {"smiles": "CC[C@H]1OC(=O)[C@H](C)[C@@H](O[C@H]2C[C@@](C)(OC)[C@@H](O)[C@H](C)O2)[C@H](C)[C@@H](O[C@@H]2O[C@H](C)C[C@H](N(C)C)[C@H]2O)[C@](C)(OC)C[C@@H](C)C(=O)[C@H](C)[C@@H](O)[C@]1(C)O", "Potency": "inactive"}, {"smiles": "CC[C@H]1OC(=O)[C@H](C)[C@@H](O[C@H]2C[C@@](C)(OC)[C@@H](O)[C@H](C)O2)[C@H](C)[C@@H](O[C@@H]2O[C@H](C)C[C@H](N(C)C)[C@H]2O)[C@](C)(O)C[C@@H](C)C(=O)[C@H](C)[C@@H](O)[C@]1(C)O", "Potency": "inactive"}, {"smiles": "NCCCNCCSP(=O)(O)O", "activity change, negative = cytotoxicity": "7.5% [at 5.99 µM] (inactive)"}, {"smiles": "NS(=O)(=O)c1cc2c(cc1Cl)NC(C(Cl)Cl)NS2(=O)=O", "note": "(centres undefined)", "Potency": "inactive"}, {"smiles": "CCOC(=O)[C@H](CCc1ccccc1)N[C@@H](C)C(=O)N1CCC[C@H]1C(=O)O", "Potency": "inactive"}, {"smiles": "COC(=O)[C@@H]1[C@H]2C[C@H]3c4[nH]c5ccccc5c4CCN3C[C@@H]2CC[C@@H]1O", "Potency": "inactive"}, {"smiles": "Oc1cccc(O)c1O", "Potency": "inactive"}, {"smiles": "COc1cc(C(=O)NC2CCCNC2)cc(OC)c1OC", "note": "(centres undefined)", "Potency": "inactive"}, {"smiles": "CCN[C@@H]1C[C@H](N)[C@@H](OC2OC(CN)=CCC2N)[C@H](O)[C@H]1O[C@H]1OC[C@](C)(O)[C@H](NC)[C@H]1O", "note": "(some centres undefined)", "activity change, negative = cytotoxicity": "-10.4% [at 0.249 µM] (inactive)"}, {"smiles": "O=C(O)CCNC(=O)c1ccccc1", "Potency": "inactive"}, {"smiles": "CN1CCN(C(c2ccccc2)c2ccccc2)CC1", "Potency": "inactive"}, {"smiles": "CCCN(CCC)C(=O)C(CCC(=O)O)NC(=O)c1ccccc1", "note": "(centres undefined)", "Potency": "inactive"}, {"smiles": "CNS(=O)(=O)Cc1ccc2[nH]cc(CCN(C)C)c2c1", "Potency": "inactive"}, {"smiles": "CCN(CC)CCNC(=O)c1cc(S(C)(=O)=O)ccc1OC", "Potency": "inactive"}, {"smiles": "CCOC(=O)[C@H](CCc1ccccc1)N[C@@H](C)C(=O)N1[C@H](C(=O)O)C[C@@H]2CCC[C@@H]21", "Potency": "inactive"}, {"smiles": "Nc1ccc(S(=O)(=O)NC(=O)c2ccccc2)cc1", "Potency": "inactive"}, {"smiles": "CN1CCN(c2c(F)cc3c(=O)c(C(=O)O)cn(CCF)c3c2F)CC1", "Potency": "inactive"}, {"smiles": "CCn1cc(C(=O)O)c(=O)c2cnc(N3CCCC3)nc21", "activity change, negative = cytotoxicity": "-0.816% [at 5.99 µM] (inactive)"}, {"smiles": "CCn1cc(C(=O)O)c(=O)c2cc(F)c(N3CCNCC3)cc21", "Potency": "inactive"}, {"smiles": "Cc1[nH]cnc1CN1CCc2c(c3ccccc3n2C)C1=O", "Potency": "inactive"}, {"smiles": "CC(C)(C)NCC(O)COc1cccc2c1C[C@H](O)[C@H](O)C2", "note": "(some centres undefined)", "Potency": "inactive"}, {"smiles": "O=C(Oc1ccccc1C(=O)O)c1ccccc1O", "Potency": "inactive"}, {"smiles": "C[n+]1ccccc1/C=N/O", "Potency": "inactive"}, {"smiles": "CC12CCC(CC1=O)C2(C)C", "note": "(centres undefined)", "Potency": "inactive"}, {"smiles": "COC(=O)CCc1ccc(OCC(O)CNC(C)C)cc1", "note": "(centres undefined)", "Potency": "inactive"}, {"smiles": "NCCCCCC(=O)O", "Potency": "inactive"}, {"smiles": "CCOc1cc(N)c(Cl)cc1C(=O)NCC1CN(Cc2ccc(F)cc2)CCO1", "note": "(centres undefined)", "Potency": "inactive"}, {"smiles": "CCCc1nn(C)c2c(=O)[nH]c(-c3cc(S(=O)(=O)N4CCN(C)CC4)ccc3OCC)nc12", "Potency": "inactive"}, {"smiles": "Cc1ccc(S(=O)(=O)NC(=O)NN2CC3CCCC3C2)cc1", "note": "(centres undefined)", "Potency": "inactive"}]}]}
